Test results reported in PubChem BioAssay (NCI).
About 79,000 compounds went through this panel and 15% of them were active in at least one assay; those are over-represented in the sample as a whole. Calls of active or inactive are those of the source. Cut-off read from the data, not from the text of the source: active = growth inhibition above about 70%; inactive = the rest.

Experiment: NCI Yeast Anticancer Drug Screen. Data for the CLN2oe strain (AID 163);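 note: 0% = growth of vehicle-only control cultures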
Conditions: S. cerevisiae CLN2oe strain, active compounds read high
Method: Growth inhibition of yeast strains with defined genetic alterations is measured as a screen for potential anti-cancer activity. Selected strains with alterations in DNA damage repair or cell cycle control were exposed to compounds and growth inhibition was measured relative to vehicle treated controls. The strain used in this assay is CLN2oe

Measured: growth inhibition

Cc1ccc(CCC2=CCCc3c2ccc2ccccc32)cc1
inactive: at 1.2 µM -5% | at 3.7 µM -2% | at 11.0 µM -9% | at 33.0 µM -5% | at 100.0 µM 9%

O=c1ssc2ncccc12
active: at 33.0 µM 85% | at 100.0 µM 97%
inactive: at 1.2 µM -7% | at 3.7 µM 6% | at 11.0 µM 45%

O=C(NCCCCNCCCNC(=O)c1cc(-c2ccccc2)nc2ccccc12)c1cc(-c2ccccc2)nc2ccccc12
inactive: at 1.2 µM 1% | at 3.7 µM -1% | at 11.0 µM -1% | at 33.0 µM 43%
active: at 100.0 µM 91%

[O-][n+]1c2ccc(O)cc2nc2ccc(Cl)cc21
inactive: at 1.2 µM 0% | at 3.7 µM 9% | at 11.0 µM 20% | at 33.0 µM 34% | at 100.0 µM 49%

O=C1C(=O)c2ccccc2C=C1[N+](=O)[O-]
inactive: at 1.2 µM 2% | at 3.7 µM 3% | at 11.0 µM 9% | at 33.0 µM 17% | at 100.0 µM 23%

CCOC(=O)c1cc(-c2ccc(Cl)cc2)c([N+](=O)[O-])n1C
active: at 100.0 µM 96%
inactive: at 1.2 µM 10% | at 3.7 µM -3% | at 11.0 µM 7% | at 33.0 µM 60%

O=[N+]([O-])/C=C/c1ccc2ccccc2c1
active: at 11.0 µM 99% | at 33.0 µM 99% | at 100.0 µM 99%
inactive: at 1.2 µM 4% | at 3.7 µM 53%

Cn1c2ccccc2c(=O)c2cc(NC(=O)CCCCC(=O)Nc3ccc4c(c3)c(=O)c3ccccc3n4C)ccc21
inactive: at 1.2 µM -6% | at 3.7 µM -4% | at 11.0 µM -8% | at 33.0 µM 3% | at 100.0 µM 27%
